Measurements: PubChem BioAssay (NCATS)
“And” between values parts separate entries of the source, which are not always exact repeats. Identical values can stand only once. Records with an inconclusive call do not appear. The source holds several records for some structures; these can differ, active in one and inactive in another. The source made the active and inactive calls. The call rests on the fitted dose curve; in most records, active means well fitted curve in the direction sought with a large enough effect; inconclusive means small, poorly fitted or top-dose-only effect, or another doubt; inactive means no such curve, though single readings can be large; an effect the other way counts as inactive or inconclusive.

Tests used:
[1] = target: Cytochrome P450 3A7 (Homo sapiens) (UniProt P24462); test: Cytochrome P450 family 3 subfamily A member 7 (CYP3A7) small molecule antagonists: luciferase biochemical qHTS assay (AID 1963596); settings: P450-Glo CYP3A7 enzyme luminescence, 1 h; series mostly up to 57.4 µM; further: on the % scale 0 is the no-effect control and ±100 the full control effect; nearly all actives have a fitted effect of over 40% in size
Cytochrome P450 3A7 (Homo sapiens), sequence (P24462 whole entry, looked up): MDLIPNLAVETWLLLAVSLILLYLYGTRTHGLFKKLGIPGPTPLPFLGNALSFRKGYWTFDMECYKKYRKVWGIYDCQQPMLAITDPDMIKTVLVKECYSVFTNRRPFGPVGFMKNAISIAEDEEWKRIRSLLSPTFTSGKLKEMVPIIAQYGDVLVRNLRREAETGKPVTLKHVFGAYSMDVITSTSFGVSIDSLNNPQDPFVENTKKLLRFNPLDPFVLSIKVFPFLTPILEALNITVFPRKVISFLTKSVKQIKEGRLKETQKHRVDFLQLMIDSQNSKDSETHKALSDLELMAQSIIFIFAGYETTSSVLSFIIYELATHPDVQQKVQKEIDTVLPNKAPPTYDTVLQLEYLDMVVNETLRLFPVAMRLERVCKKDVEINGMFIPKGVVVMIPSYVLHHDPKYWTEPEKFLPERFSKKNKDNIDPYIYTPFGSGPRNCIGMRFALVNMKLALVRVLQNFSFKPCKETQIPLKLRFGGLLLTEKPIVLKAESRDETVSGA
Procedure, shortened: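 Luminescence from luciferin released by CYP3A7 from a proluciferin substrate, read 20 min after detection reagent. Compound and enzyme-substrate mix sat 10 min before NADPH regeneration solution; reaction ran 1 h at room temperature.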

[2] = Viability qHTS for spleen associated tyrosine kinase inhibitor (SYKi) naive MV4-11 cells (AID 1963823); settings: MV4-11 AML viability, CellTiter-Glo luminescence, 72 h; series mostly up to 45 µM; further: nearly all actives have a fitted effect of over 40% in size; further: potency means the concentration at half of the fitted maximal effect
Procedure, shortened: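 Read-out: CellTiter-Glo luminescence. Exposure: 72 hr, 37 C, 5% CO2, 95% humidity. Cells: MV4-11 without SYK inhibitor history, 500/well, qHTS format.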

[3] = Viability qHTS for spleen associated tyrosine kinase inhibitor (SYKi) drug resistant MV4-11 cells (AID 1963824); settings: SYKi-resistant MV4-11 viability, CellTiter-Glo, 72 h; series mostly up to 45 µM; further: nearly all actives have a fitted effect of over 35% in size; further: potency means the concentration at half of the fitted maximal effect
Procedure, shortened: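 SYK-inhibitor-resistant MV4-11 AML cells were seeded at 500 per well onto compound and cultured 72 hours (37 °C, 5% CO2). CellTiter-Glo was then added, and after 10 min at room temperature, luminescence gave viability.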

[4] = Quantitative highthroughput screen to assess conditional lethalithy of P12 Ichikawa cells grown in Human Plasma-Like Medium with dialyzed fetal bovine serum (HPLM+ds) (AID 1963879); settings: ATP luminescence, 48 h; Potency: viability; series mostly up to 45.8 µM; further: nearly all actives have a fitted effect of over 35% in size; further: potency means the concentration at half of the fitted maximal effect
Procedure, shortened: (§1)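 Each medium arm—HPLM with 10% dialyzed FBS, or RPMI1640 with 5 mM glucose and 10% untreated or dialyzed FBS—was screened against an 11-point, 3-fold compound titration for 48 h at 37 °C, with CellTiter-Glo luminescence as endpoint.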

[5] = Quantitative highthroughput screen to assess conditional lethalithy of P12 Ichikawa cells grown in RPMI1640 with dialyzed fetal bovine serum (RPMI+ds) (AID 1963880); settings: ATP luminescence, 48 h; Potency: P12-Ichikawa viability; series mostly up to 45.8 µM; further: nearly all actives have a fitted effect of over 35% in size; further: potency means the concentration at half of the fitted maximal effect;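 on Viability: 100% = DMSO wells and 0% = empty wells on each plate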
Procedure, shortened: as §1

[6] = Quantitative highthroughput screen to assess conditional lethalithy of P12 Ichikawa cells grown in RPMI1640 with untreated serum (RPMI+s) (AID 1963881); settings: ATP luminescence, 48 h; Potency: viability; series mostly up to 45.8 µM; further: nearly all actives have a fitted effect of over 35% in size; further: potency means the concentration at half of the fitted maximal effect;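 on Viability: 100% = DMSO wells and 0% = empty wells without cells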
Procedure, shortened: as §1

[7] = Quantitative highthroughput screen to assess conditional lethalithy of SEM cells grown in Human Plasma-Like Medium with dialyzed fetal bovine serum (HPLM+ds) (AID 1963882); settings: SEM B-ALL cells in HPLM+ds, CellTiter-Glo viability, 48 h; series mostly up to 45.8 µM; further: nearly all actives have a fitted effect of over 35% in size; further: potency means the concentration at half of the fitted maximal effect
Procedure, shortened: as §1

[8] = Quantitative highthroughput screen to assess conditional lethalithy of SEM cells grown in RPMI1640 with unreated serum (RPMI+s) (AID 1963883); settings: SEM B-ALL cells, CellTiter-Glo viability, 48 h; series mostly up to 45.8 µM; further: nearly all actives have a fitted effect of over 35% in size; further: potency means the concentration at half of the fitted maximal effect;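 on Viability: 100% = DMSO wells and 0% = empty wells without cells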
Procedure, shortened: as §1

[9] = Quantitative highthroughput screen to assess conditional lethalithy of SEM cells grown in RPMI1640 with dialyzed fetal bovine serum (RPMI+ds) (AID 1963884); settings: SEM B-ALL cells, RPMI+dialyzed FBS, CellTiter-Glo viability, 48 h; series mostly up to 45.8 µM; further: nearly all actives have a fitted effect of over 35% in size; further: potency means the concentration at half of the fitted maximal effect;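 on Viability: 100% = DMSO control wells and 0% = empty wells without cells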
Procedure, shortened: as §1

[10] = Quantitative highthroughput screen to assess conditional lethalithy of NOMO1 cells grown in Human Plasma-Like Medium with dialyzed fetal bovine serum (HPLM+ds) (AID 1963878); settings: NOMO1 AML cells in HPLM+ds, CellTiter-Glo viability, 48 h; series mostly up to 45.8 µM; further: nearly all actives have a fitted effect of over 35% in size; further: potency means the concentration at half of the fitted maximal effect;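 on Viability: 100% = DMSO wells and 0% = empty wells on each plate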
Procedure, shortened: as §1

[11] = Cellular viability qHTS for adrenocortical cancer (ACC) cell line SW-13 (AID 1963989); settings: SW-13 ACC cells viability, CellTiter-Glo, 48 h; activity (max response): stronger effect = lower value; further: nearly all actives have a fitted effect of over 65% in size; further: potency means the concentration at half of the fitted maximal effect;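 on activity (max response): cells grown in serum-free medium with ITS supplement; on the % scale 0 is the no-effect control and ±100 the full control effect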
Procedure, shortened: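 Viability was read as CellTiter-Glo luminescence after 48 h compound treatment (up to 46 uM final) of SW-13 cells grown serum-free; titration curves were fit with a four-parameter logistic model to give IC50 and efficacy.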

[12] = Cellular viability qHTS for adrenocortical cancer (ACC) cell line NCI-H295R (AID 1963990); settings: CellTiter-Glo ATP luminescence, 48 h; series mostly up to 46.1 µM; further: nearly all actives have a fitted effect of over 60% in size; further: potency means the concentration at half of the fitted maximal effect
Procedure, shortened: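 CellTiter-Glo ATP luminescence, read 48 h after compound addition, measured viability of NCI-H295R adrenocortical cells grown serum-free with ITS. Final concentrations spanned up to 46 uM. Data normalized to DMSO and doxorubicin, fitted for IC50 and maximal response.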

[13] = Quantitative highthroughput screen to assess conditional lethalithy of NOMO1 cells grown in RPMI1640 with dialyzed fetal bovine serum (RPMI+ds) (AID 1963877); settings: NOMO1 in RPMI+dialyzed FBS viability, ATP luminescence, 48 h; series mostly up to 45.8 µM; further: nearly all actives have a fitted effect of over 30% in size; further: potency means the concentration at half of the fitted maximal effect;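 on Viability: 100% = DMSO control wells and 0% = empty wells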
Procedure, shortened: as §1

[14] = Quantitative highthroughput screen to assess conditional lethalithy of NOMO1 cells grown in RPMI1640 with untreated serum (RPMI+s) (AID 1963876); settings: NOMO1 AML cells in RPMI+serum, CellTiter-Glo viability, 48 h; series mostly up to 45.8 µM
Procedure, shortened: as §1

Cc1ccc(S(=O)(=O)NC(=O)NN2CC3CCCC3C2)cc1 (stereo not given)
active: Potency [4] 5.9 µM | Potency [5] 2.96 µM | Potency [6] 4.18 µM | Potency [7] 5.9 µM | Potency [8] 4.18 µM | Potency [9] 2.96 µM
inactive: Potency [1] | Potency [2] | Potency [3]

Nc1ccn([C@H]2CC[C@@H](CO)O2)c(=O)n1
inactive: Potency [1] | Potency [2] | Potency [3] | activity (max response) [11] 0.291% | Potency [12]
active: Potency [10] 23.5 µM

O=C(Nc1cccnn1)N1CCC(=Cc2cccc(Oc3ccc(C(F)(F)F)cn3)c2)CC1
inactive: Potency [1] | Potency [13] | Potency [4] | Potency [5] | Potency [6] | Potency [7] | Potency [8]
active: Potency [2] 7.42 µM | Potency [3] 10.3 µM and 6.61 µM | Potency [12] 15.8 µM

COc1c(O)cc2c(c1O)[C@@H]1O[C@H](CO)[C@@H](O)[C@H](O)[C@H]1OC2=O
active: Potency [10] 14.8 µM | Potency [4] 16.6 µM | Potency [7] 20.9 µM | Potency [8] 10.5 µM
inactive: Potency [1] | Potency [2] | Potency [3]

COc1cccc2cc(-c3nc(C4CCC(C(=O)O)CC4)n4ncnc(N)c34)[nH]c12 (stereo not given)
active: Potency [2] 461 nM and 366 nM | Potency [3] 580 nM and 461 nM | Potency [4] 0.296 µM | Potency [6] 0.59 µM | Potency [7] 0.59 µM | Potency [8] 0.935 µM | Potency [9] 1.18 µM
inactive: Potency [1]

CN(C)C(=O)COC(=O)Cc1ccc(OC(=O)c2ccc(N=C(N)N)cc2)cc1
inactive and 7.42 µM (active): Potency [3]
inactive: Potency [1] | Potency [2] | activity (max response) [11] 3.47% and -2% | Potency [12]
active: Potency [10] 20.9 µM

CC(C)NCC(O)COc1ccc(CCOCC2CC2)cc1 (stereo not given)
active: Potency [10] 16.6 µM
inactive: Potency [1] | Potency [2] | Potency [3] | Potency [4] | Potency [5] | Potency [6] | Potency [8] | activity (max response) [11] -8.57% | Potency [12]

CCC(C)(Oc1ccc(C2(c3ccc(OC(C)(CC)C(=O)O)cc3)CCCCC2)cc1)C(=O)O (stereo not given)
inactive: Potency [1] | Potency [2] | Potency [3] | Potency [13] | Potency [10] | Potency [4] | Potency [5] | Potency [6] | Potency [7] | Potency [8] | Potency [9] | Potency [12]

Cc1cn([C@H]2C[C@H](N=[N+]=[N-])[C@@H](CO)O2)c(=O)[nH]c1=O
inactive: Potency [1] | Potency [2] | Potency [3] | Potency [7] | Potency [8] | activity (max response) [11] -7.12% | Potency [12]
active: Potency [14] 1.32 µM

Cc1cc(=O)oc2cc(O)ccc12
inactive: Potency [1] | Potency [2] | Potency [3] | Potency [13] | Potency [10] | Potency [4] | Potency [5] | Potency [9] | activity (max response) [11] -3.93% and 10.3% | Potency [12]

Cn1c(=O)c2c(ncn2CC(O)CO)n(C)c1=O (stereo not given)
inactive: Potency [1] | Potency [2] | Potency [3] | Potency [10] | Potency [4] | Potency [5] | Potency [6] | Potency [7] | Potency [8] | activity (max response) [11] 9.53% and 9.36% | Potency [12]

CCn1cc(C(=O)O)c(=O)c2cc(F)c(N3CCNCC3)nc21
active: Potency [2] 0.0335 µM | Potency [3] 2.66 µM
inactive: Potency [1] | Potency [4] | Potency [5] | Potency [6] | Potency [7] | Potency [8] | Potency [9] | activity (max response) [11] 4.85% | Potency [12]

CCOC(=O)C(C)(C)Oc1ccc(Cl)cc1
inactive: Potency [1] | Potency [2] | Potency [3] | Potency [13] | Potency [10] | Potency [4] | Potency [5] | Potency [6] | Potency [8] | Potency [9] | activity (max response) [11] 0.705% and -17.8% | Potency [12]

COc1cc2c(Nc3ccc(Cl)c(Cl)c3F)ncnc2cc1OCC1C[C@@H]2CN(C)C[C@@H]2C1 (stereo not given in full)
inactive: Potency [1]
active: Potency [2] 1.86 µM | Potency [3] 2.31 µM and 2.95 µM | Potency [13] 23.4 µM | Potency [10] 13.2 µM | Potency [8] 20.9 µM | Potency [9] 20.9 µM | Potency [11] 2 µM | Potency [12] 7.94 µM and 8.91 µM

Cc1cc(C(C)(C)C)cc(C)c1CC1=NCCN1
inactive: Potency [1] | Potency [4] | Potency [5] | Potency [6] | Potency [8] | Potency [9] | activity (max response) [11] -1.59% and -10.9% | Potency [12]
active: Potency [2] 3.72 µM | Potency [3] 5.25 µM

N[C@@H]1CONC1=O
inactive: Potency [1] | Potency [2] | Potency [3] | Potency [13] | Potency [10] | Potency [4] | Potency [5] | Potency [6] | Potency [8] | Potency [9] | Potency [12]

CN(C)CCOC(c1ccccc1)c1ccccc1
inactive: Potency [1] | Potency [2] | Potency [3] | Potency [10] | Potency [6] | Potency [7] | Potency [8] | Potency [9] | activity (max response) [11] 0.185% and 9.44% | Potency [12]
